The values below come from ChEMBL document CHEMBL1961873, “Compounds: GSK PKIS; Assays: Nanosyn kinase panel” (2012).

Assay [1] addresses Tyrosine-protein kinase SYK (Homo sapiens) (UniProt P43405). As to conditions: at 1 µM.
For assay [2], the target named is T1, Tyrosine-protein kinase Tec (Homo sapiens) (UniProt P42680).
T1 sequence (whole entry): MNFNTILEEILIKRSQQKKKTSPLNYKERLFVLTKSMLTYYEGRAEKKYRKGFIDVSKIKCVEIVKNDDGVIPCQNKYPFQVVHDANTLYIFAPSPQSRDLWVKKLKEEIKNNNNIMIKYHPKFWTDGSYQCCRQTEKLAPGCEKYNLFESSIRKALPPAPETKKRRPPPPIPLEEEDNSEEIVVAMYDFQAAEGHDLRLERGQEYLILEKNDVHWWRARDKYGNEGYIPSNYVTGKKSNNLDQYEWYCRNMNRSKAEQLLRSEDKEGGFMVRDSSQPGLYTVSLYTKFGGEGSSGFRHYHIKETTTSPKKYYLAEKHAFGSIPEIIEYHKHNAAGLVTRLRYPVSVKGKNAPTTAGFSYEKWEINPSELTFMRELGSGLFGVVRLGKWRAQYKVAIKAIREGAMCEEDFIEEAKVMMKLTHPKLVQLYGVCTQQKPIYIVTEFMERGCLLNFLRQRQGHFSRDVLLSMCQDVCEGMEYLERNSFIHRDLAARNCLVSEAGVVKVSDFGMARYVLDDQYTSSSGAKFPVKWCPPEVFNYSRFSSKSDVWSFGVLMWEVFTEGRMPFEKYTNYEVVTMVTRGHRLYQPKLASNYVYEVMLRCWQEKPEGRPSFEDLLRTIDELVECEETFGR
As to conditions: at 0.1 µM.

In assay [3] the target is T1, Tyrosine-protein kinase Tec (Homo sapiens). The following applies: at 1 µM.
In assay [4] the target is Angiopoietin-1 receptor (Homo sapiens) (UniProt Q02763). The following applies: at 0.1 µM.
The target is the same in assay [5]. The following applies: at 1 µM.
In assay [6] the target is T2, Non-receptor tyrosine-protein kinase TNK1 (Homo sapiens) (UniProt Q13470).
T2 sequence (whole entry): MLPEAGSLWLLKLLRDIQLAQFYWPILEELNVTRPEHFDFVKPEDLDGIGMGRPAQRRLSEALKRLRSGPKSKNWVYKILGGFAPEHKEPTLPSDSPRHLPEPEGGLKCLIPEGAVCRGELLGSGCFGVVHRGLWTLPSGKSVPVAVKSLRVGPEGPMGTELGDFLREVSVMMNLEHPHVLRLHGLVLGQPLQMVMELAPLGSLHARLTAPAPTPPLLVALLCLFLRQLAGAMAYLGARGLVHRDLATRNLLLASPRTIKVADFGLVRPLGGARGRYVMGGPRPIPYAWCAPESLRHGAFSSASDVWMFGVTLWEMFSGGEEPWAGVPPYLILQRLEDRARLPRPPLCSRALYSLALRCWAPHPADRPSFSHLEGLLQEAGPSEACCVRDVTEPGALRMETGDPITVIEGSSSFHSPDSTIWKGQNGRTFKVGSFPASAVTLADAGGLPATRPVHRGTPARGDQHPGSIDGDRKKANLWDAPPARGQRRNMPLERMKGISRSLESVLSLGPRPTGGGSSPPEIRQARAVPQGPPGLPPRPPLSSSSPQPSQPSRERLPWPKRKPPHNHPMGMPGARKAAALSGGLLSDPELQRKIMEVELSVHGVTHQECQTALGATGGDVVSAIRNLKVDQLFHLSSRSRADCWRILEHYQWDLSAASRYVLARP
The following applies: at 0.1 µM.

In assay [7] the target is T2, Non-receptor tyrosine-protein kinase TNK1 (Homo sapiens). The following applies: at 1 µM.
The target in assay [8] is Activated CDC42 kinase 1 (Homo sapiens) (UniProt Q07912). As to conditions: at 0.1 µM.
Assay [9] has the same target. The following applies: at 1 µM.
The target in assay [10] is High affinity nerve growth factor receptor (Homo sapiens) (UniProt P04629). As to conditions: at 0.1 µM.
Assay [11] shares this target. The following applies: at 1 µM.
Assay [12] has as its target BDNF/NT-3 growth factors receptor (Homo sapiens) (UniProt Q16620). As to conditions: at 0.1 µM.
Assay [13] has the same target. The following applies: at 1 µM.
Assay [14] deals with NT-3 growth factor receptor (Homo sapiens) (UniProt Q16288). As to conditions: at 0.1 µM.
The target is the same in assay [15]. The following applies: at 1 µM.
The target in assay [16] is T3, Tyrosine-protein kinase TXK (Homo sapiens) (UniProt P42681).
T3 sequence (whole entry): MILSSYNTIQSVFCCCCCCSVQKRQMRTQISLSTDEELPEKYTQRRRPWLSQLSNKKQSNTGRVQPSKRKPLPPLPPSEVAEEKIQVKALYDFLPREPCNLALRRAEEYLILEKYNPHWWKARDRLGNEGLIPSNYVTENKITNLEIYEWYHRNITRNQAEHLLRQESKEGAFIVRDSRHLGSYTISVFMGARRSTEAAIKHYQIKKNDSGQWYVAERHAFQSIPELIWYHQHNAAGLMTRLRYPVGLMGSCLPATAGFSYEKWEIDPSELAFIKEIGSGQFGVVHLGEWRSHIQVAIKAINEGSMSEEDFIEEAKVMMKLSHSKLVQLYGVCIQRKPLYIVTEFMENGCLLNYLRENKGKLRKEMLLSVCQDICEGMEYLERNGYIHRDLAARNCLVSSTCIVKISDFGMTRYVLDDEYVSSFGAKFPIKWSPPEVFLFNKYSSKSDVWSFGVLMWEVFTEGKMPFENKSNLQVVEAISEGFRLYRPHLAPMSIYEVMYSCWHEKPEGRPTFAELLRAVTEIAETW
As to conditions: at 0.1 µM.

For assay [17], the target named is T3, Tyrosine-protein kinase TXK (Homo sapiens). The following applies: at 1 µM.
The target in assay [18] is Non-receptor tyrosine-protein kinase TYK2 (Homo sapiens) (UniProt P29597). The following applies: at 0.1 µM.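 Also: each value is a mean of the inhibition readings.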
The target of assay [19] is T4, Dual specificity protein kinase TTK (Homo sapiens) (UniProt P33981).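 Also: reported figures are mean TTK inhibition at 1 µM.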
T4 sequence (whole entry): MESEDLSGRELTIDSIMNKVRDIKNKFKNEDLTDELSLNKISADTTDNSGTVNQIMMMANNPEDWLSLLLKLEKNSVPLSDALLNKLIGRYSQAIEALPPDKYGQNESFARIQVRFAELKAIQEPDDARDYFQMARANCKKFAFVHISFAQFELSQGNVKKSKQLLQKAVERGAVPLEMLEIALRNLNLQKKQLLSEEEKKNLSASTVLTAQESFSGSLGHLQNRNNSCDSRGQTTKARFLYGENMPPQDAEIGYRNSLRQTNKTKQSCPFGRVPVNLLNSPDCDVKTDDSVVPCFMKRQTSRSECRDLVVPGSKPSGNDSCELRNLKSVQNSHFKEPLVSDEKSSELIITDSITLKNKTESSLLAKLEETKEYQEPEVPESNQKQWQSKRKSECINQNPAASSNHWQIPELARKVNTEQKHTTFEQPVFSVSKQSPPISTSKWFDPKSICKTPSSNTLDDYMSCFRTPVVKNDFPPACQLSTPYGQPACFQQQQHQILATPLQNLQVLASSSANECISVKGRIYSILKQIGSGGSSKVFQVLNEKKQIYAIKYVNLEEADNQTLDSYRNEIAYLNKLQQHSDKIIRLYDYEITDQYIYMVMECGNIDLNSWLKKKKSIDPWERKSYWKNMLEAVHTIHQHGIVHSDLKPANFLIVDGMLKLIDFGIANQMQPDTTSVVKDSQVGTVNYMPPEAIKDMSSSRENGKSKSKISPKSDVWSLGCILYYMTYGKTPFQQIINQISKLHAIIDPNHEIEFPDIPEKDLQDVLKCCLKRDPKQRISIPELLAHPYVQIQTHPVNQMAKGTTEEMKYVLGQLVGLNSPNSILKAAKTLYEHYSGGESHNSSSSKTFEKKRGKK
As to conditions: at 1 µM.

The target in assay [20] is T5, Aurora kinase A (Homo sapiens) (UniProt O14965).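 Also: each reported value is a mean percent inhibition of Aurora-A.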
T5 sequence (whole entry): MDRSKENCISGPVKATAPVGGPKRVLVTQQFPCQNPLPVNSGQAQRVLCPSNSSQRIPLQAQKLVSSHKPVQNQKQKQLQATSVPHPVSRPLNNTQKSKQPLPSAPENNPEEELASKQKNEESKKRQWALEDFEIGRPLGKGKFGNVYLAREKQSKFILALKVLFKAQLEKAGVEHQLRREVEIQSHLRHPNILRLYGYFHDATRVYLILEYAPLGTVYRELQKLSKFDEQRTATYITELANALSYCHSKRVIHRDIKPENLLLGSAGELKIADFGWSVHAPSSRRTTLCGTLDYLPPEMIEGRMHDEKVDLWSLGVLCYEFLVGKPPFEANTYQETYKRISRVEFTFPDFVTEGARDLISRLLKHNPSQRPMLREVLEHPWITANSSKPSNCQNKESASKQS
The following applies: at 0.1 µM.

Chain of BDNF/NT-3 growth factors receptor (Homo sapiens) (Q16620 32-822 limits assumed): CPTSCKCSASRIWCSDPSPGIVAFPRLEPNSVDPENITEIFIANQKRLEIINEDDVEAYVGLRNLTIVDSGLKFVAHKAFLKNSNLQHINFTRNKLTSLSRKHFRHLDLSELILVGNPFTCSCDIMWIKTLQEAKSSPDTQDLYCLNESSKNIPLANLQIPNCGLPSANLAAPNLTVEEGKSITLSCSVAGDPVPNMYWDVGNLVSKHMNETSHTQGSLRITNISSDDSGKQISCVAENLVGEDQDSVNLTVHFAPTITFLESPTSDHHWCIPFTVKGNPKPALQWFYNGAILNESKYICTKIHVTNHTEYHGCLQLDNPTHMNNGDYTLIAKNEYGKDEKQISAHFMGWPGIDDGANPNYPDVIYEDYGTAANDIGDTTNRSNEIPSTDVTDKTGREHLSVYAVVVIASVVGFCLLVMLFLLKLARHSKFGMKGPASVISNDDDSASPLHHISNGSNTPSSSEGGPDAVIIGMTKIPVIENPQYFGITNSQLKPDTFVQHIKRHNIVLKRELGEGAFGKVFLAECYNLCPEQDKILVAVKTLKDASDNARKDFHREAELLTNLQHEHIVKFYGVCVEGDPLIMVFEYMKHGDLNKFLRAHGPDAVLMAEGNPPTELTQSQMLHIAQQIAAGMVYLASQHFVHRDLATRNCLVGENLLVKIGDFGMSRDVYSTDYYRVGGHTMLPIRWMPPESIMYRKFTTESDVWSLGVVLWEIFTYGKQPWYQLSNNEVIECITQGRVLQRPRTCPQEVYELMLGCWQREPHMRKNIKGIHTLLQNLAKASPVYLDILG
Chain of Non-receptor tyrosine-protein kinase TYK2 (Homo sapiens) (P29597 whole entry): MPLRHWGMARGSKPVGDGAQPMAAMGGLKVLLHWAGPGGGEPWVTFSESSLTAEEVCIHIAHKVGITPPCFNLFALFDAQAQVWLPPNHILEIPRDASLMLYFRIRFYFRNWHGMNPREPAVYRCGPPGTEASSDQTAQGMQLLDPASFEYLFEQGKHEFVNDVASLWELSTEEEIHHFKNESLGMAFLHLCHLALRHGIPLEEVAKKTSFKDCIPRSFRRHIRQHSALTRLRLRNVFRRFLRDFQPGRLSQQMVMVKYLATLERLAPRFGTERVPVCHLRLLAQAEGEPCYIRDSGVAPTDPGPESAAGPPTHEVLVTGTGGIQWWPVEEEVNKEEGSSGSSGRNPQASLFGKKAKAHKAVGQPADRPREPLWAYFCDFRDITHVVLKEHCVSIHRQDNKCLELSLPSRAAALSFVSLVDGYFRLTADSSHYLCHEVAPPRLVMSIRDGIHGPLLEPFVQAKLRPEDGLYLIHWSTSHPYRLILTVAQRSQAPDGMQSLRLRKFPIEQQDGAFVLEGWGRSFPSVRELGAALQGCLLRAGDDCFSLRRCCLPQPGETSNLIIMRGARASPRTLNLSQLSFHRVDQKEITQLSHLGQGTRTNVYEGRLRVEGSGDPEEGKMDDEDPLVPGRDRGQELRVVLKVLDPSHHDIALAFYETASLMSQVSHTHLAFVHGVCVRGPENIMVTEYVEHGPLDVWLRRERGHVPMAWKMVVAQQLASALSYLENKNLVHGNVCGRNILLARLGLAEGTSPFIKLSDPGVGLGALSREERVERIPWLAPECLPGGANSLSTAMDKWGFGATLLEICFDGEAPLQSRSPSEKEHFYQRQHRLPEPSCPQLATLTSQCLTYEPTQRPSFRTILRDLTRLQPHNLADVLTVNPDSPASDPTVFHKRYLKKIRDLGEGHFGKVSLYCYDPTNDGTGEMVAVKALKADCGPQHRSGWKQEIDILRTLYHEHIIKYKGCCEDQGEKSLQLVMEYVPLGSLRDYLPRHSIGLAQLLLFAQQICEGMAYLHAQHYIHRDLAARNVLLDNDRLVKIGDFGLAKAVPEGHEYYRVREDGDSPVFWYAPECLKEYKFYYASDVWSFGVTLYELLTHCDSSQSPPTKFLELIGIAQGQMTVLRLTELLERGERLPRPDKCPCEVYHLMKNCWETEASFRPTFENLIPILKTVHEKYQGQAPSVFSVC
Chain of Activated CDC42 kinase 1 (Homo sapiens) (Q07912 whole entry, looked up): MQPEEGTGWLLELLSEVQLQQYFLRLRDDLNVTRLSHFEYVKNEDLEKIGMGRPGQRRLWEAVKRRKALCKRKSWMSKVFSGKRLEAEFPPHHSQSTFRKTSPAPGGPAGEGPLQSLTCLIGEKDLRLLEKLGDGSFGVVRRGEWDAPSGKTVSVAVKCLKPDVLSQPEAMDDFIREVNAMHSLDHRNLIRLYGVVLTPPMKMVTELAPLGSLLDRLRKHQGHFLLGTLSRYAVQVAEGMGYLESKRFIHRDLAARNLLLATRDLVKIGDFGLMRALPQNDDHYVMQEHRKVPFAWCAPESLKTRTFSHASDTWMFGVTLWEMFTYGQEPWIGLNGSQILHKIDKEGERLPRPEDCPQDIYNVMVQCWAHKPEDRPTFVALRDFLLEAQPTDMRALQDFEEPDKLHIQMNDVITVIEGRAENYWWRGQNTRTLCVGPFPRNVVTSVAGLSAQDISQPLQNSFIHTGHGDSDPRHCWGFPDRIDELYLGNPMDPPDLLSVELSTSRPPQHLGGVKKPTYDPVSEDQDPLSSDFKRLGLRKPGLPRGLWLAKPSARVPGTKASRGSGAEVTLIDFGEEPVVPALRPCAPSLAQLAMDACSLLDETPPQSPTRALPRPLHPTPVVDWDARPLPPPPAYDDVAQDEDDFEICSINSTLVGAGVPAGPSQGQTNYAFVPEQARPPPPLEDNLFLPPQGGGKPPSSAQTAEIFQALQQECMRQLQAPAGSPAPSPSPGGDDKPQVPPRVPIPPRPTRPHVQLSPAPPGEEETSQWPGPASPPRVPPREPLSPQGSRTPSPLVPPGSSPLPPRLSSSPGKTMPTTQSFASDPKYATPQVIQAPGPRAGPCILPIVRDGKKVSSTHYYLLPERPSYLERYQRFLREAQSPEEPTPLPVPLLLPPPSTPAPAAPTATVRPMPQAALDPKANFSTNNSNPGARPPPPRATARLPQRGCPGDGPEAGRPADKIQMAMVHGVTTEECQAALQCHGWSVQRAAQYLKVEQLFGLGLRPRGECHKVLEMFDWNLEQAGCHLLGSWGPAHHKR
Chain of Angiopoietin-1 receptor (Homo sapiens) (Q02763 whole entry): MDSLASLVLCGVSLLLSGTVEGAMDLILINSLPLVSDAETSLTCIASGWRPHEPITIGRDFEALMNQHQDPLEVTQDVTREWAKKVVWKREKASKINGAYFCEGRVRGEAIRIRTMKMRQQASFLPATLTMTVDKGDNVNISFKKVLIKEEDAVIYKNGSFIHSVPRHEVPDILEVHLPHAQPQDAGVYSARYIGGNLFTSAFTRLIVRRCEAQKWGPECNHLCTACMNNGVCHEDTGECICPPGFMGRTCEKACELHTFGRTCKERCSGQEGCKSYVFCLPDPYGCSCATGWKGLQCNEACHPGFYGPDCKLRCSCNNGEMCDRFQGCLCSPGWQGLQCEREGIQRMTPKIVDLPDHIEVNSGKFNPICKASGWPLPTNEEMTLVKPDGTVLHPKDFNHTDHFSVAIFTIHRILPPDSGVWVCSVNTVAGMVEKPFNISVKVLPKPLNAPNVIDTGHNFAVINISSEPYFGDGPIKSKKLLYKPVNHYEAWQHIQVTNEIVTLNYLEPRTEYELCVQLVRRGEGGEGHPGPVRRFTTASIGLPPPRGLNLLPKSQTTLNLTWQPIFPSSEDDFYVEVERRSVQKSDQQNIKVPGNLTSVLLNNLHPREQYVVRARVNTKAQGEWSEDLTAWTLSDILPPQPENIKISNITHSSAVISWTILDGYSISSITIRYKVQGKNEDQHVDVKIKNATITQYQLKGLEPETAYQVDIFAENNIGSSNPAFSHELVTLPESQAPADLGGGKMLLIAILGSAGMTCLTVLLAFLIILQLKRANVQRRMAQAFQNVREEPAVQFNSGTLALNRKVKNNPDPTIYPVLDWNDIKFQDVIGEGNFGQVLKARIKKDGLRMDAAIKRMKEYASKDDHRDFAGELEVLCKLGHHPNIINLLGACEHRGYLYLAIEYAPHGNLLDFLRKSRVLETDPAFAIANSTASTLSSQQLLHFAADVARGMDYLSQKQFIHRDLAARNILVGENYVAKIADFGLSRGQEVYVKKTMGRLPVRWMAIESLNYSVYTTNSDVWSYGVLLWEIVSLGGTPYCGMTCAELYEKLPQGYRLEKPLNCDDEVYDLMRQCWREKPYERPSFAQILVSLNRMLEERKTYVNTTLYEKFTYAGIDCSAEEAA
Chain of High affinity nerve growth factor receptor (Homo sapiens) (P04629 33-796 limits assumed): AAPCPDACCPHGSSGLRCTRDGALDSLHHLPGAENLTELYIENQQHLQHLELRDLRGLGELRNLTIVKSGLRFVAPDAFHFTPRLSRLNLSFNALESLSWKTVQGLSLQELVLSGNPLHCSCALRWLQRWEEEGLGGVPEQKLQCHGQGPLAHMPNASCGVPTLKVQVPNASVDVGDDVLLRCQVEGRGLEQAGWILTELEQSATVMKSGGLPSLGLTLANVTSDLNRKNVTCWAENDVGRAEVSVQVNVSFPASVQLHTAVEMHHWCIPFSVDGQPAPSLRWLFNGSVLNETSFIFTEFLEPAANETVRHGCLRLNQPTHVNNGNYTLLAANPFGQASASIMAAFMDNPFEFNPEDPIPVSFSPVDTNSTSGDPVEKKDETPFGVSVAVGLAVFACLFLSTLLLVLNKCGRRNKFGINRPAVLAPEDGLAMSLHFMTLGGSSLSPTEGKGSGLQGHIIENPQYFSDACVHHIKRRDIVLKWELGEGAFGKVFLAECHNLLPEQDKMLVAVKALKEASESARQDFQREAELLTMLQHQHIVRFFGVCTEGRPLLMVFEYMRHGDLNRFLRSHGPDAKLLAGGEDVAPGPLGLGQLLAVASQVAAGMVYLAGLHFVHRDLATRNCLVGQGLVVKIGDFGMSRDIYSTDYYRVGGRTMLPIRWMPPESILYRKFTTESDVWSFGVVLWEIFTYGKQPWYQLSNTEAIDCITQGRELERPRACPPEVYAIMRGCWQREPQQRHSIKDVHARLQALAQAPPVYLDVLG

As to `CN1CCC(C(=O)Nc2n[nH]c3nnc(-c4ccccc4)cc23)CC1`, the inhibition (as a rule, the change of the read-out against control, counted positive when it falls) in assay [1] is -1.15%; in assay [2], 3.47%; in assay [3], 4.52%; in [4], 2.55%; in [5], 7%; in [6], 2.98%. Moreover, the inhibition in assay [7] is 7.95%; in assay [8], 1.4%; in [9] it was 1.85%; in assay [10], 0.43%; in assay [11] it was 1.65%; in assay [12], 2.71%. Further, the inhibition in assay [13] is 5.68%; in assay [14] it was 2.52%; in assay [15] it was 6.56%; in assay [16], 2.62%; in assay [17] it was 4.13%; in assay [18] it was -3.53%. Moreover, the inhibition is 15% in assay [19] and 3.39% in assay [20].
As to `CS(=O)(=O)CCNCc1nc(-c2ccc3ncnc(Nc4ccc(F)c(Cl)c4)c3c2)cs1`, the inhibition in assay [1] was -0.34%; in [2] it was 3.79%; in [3], 9.13%; in assay [4], 7.71%; in [5], 5.89%; in assay [6], 4.58%. In addition, the inhibition amounted to 27.1% in [7]; 0.19% in [8]; 2.87% in assay [9]; 3.85% in assay [10]; 1.47% in [11]; 0.48% in assay [12]. The inhibition is 4.21% in assay [13]; 1.55% in assay [14]; 2.39% in [15]; 3.78% in assay [16]; 15.9% in assay [17]; -3.38% in assay [18]. Moreover, the figures for the inhibition in [19] and in [20] were 6.34% and 1.71%, respectively.
In the case of `CS(=O)(=O)Nc1ccc(N/C=C2\C(=O)Nc3ccccc32)cc1`, the inhibition in assay [1] is -3.83%; in [2], -2.97%; in assay [3], 0.17%; in [4] it was 0.36%; in [5] it was 2.36%; in [6] it was -2.85%. Also, the inhibition is 6.96% in assay [7]; -0.49% in assay [8]; 1.32% in assay [9]; 5.97% in [10]; 46.7% in assay [11]; 11.2% in assay [12]. Besides, the inhibition in assay [13] is 58.6%; in assay [14], 14.1%; in assay [15], 57%; in assay [16], -1.93%; in assay [17], 1.85%; in [18], 3.51%. Moreover, the inhibition in [19] is 18.9%; in [20], 7.34%.
Take `COc1cccc(-n2ncc3c(N/N=C/c4cccc(F)c4)ncnc32)c1`: the inhibition in [1] was -0.87%; in assay [2], -1.33%; in assay [3], 2.09%; in [4] it was 1.49%; in [5] it was 9%; in [6], 2.13%. In addition, the inhibition in [7] was determined as 2.44%; in [8], 0.24%; in [9], 0.25%; in assay [10] it was 3.27%; in assay [11] it was 3.57%; in assay [12], 2.75%. In addition, the inhibition is 6.27% in assay [13]; 2.97% in assay [14]; 7.58% in [15]; -0.86% in assay [16]; 1.52% in assay [17]; -0.2% in assay [18]. The inhibition in [19] was 10.5%; in assay [20] it was -2.23%.
With `CS(=O)(=O)CCNCc1ccc(-c2ccc3ncnc(Nc4ccc(OCc5ccccc5)c(Cl)c4)c3c2)o1`, the inhibition was 1.51% in [1]; -0.91% in [2]; 0.89% in assay [3]; 7.47% in [4]; 9.67% in [5]; 2.4% in [6]. Besides, the inhibition is 11.3% in assay [7]; -0.1% in assay [8]; 0.61% in [9]; 2.31% in assay [10]; 4.84% in [11]; 2.92% in assay [12]. In addition, the inhibition in assay [13] worked out at 2.87%; in assay [14], 1.98%; in assay [15], 2.17%; in assay [16] it was 1.26%; in [17] it was 1.47%; in assay [18], 1.67%. Moreover, the inhibition was determined as 6.09% in assay [19] and 0.56% in [20].
As for `NC(=O)c1cccc(Nc2nccc(Nc3cccc4[nH]ncc34)n2)c1`, the inhibition in [1] turned out to be 25.4%; in assay [2], 17.4%; in assay [3], 62.5%; in assay [4], 9.12%; in assay [5], 47.5%; in assay [6], 6.88%. The inhibition in assay [7] came out at 58.3%; in [8], 5.44%; in [9] it was 47.8%; in assay [10] it was 0.29%; in assay [11] it was 6.83%; in assay [12], 0.06%. Besides, the inhibition turned out to be 14.1% in [13]; 1.25% in assay [14]; 12.9% in assay [15]; 15.8% in assay [16]; 55.1% in assay [17]; 4.66% in assay [18]. Further, the values for the inhibition in assay [19] and in assay [20] were 9.28% and 36.4%, respectively.
